Measurements reported in PubChem BioAssay (Tox21).
Results filed as inconclusive are left out. A call without a number means that no potency is given here. Active and inactive are the calls of the source. The call rests on the fitted dose curve.

Assay: qHTS assay to identify small molecule agonists or antagonists of the thyroid stimulating hormone receptor (TSHR) signaling pathway - wild type cell line counter screen (AID 1259384)
Conditions: HEK293 wild type, cAMP HTRF counter-screen; series mostly up to 92.4 µM
From the text: U.S. Tox21 Program National Center for Advancing Translational Sciences [NCATS] NIH Chemical Genomics Center [NCGC] U.S. Environmental Protection Agency [EPA] National Institutes of Environmental Health Sciences [NIEHS] National Toxicology Program [NTP] U.S. Food and Drug Administration [FDA] Tox21 Assay Overview: TSHR is the receptor for thyrotropin (thyroid stimulating hormone or TSH), a member of the glycoprotein hormone family. TSH is released by the anterior pituitary gland and is the main regulator of thyroid gland growth and development. Upon binding circulating thyrotropin, a G-protein signal cascade activates adenylyl cyclase and […] cAMP concentration is increased. cAMP is a key second messenger involved extensively in cellular signal transduction pathways associated with the majority of G-protein coupled receptors (GPCRs). The activation of these GPCRs by neurotransmitters, lipids, nucleotides, peptides and hormones results in the activation or the inhibition of plasma membrane-bound adenylate cyclase through heterotrimeric G-proteins. A cell-based TSHR-Hek293 assay can be used to identify TSHR agonists. To eliminate the false positive compounds identified from screening a cell-based TSHR-Hek293 cell line, cAMP assay in a wild type Hek293 cells was used as a counter screening.
Tox21 Assay Protocol Summary: Hek293 cells (wild type) were dispensed at 800 cells/4 uL/well in 1536-well white plates using a Multidrop dispenser. After the assay plates were incubated at a 37 C/5% CO2 incubator for 18 hrs, 23 nL of compounds dissolved in DMSO, positive controls or DMSO only was transferred to the assay plate by a pin tool, followed by 1 ul medium containing Ro20-1724. After 30 min of incubation at room temperature, 2.5 ul/well of cAMP-d2 and 2.5 ul/well of anti-cAMP-cryptate were added respectively into the assay plates using a Flying Reagent Dispenser. The plates were incubated at room temperature for 1 hr. The fluorescence intensity in the plates was measured using an Envision plate reader. Each test compound was measured at 15 concentrations and in triplicates.
For `O=C1Nc2ccc(Cl)cc2C(c2ccccc2)=NC1O` (stereo not given), the Potency was “inactive”.
With `Cn1c(-c2ccccc2)cc(-c2ccccc2)[n+]1C` the Potency was “inactive”.
With `CNC(=O)Oc1cccc2c1OC(C)(C)C2` the Potency was “inactive”.
For `ClC(Cl)(Cl)Br`, the Potency was “inactive”.
In the case of `CNC(=O)CSP(=S)(OC)OC`, the Potency is reported as “inactive”.
With `CCOC(=O)c1ccccc1N` the Potency was “inactive”.
For `CCCCC(C#N)(Cn1cncn1)c1ccc(Cl)cc1` (stereo not given), the Potency was “inactive”.
For `CCOP(=S)(OCC)SCn1c(=O)oc2cc(Cl)ccc21`, the Potency was “inactive”.
In the case of `CC(C)(C#N)N=NC(C)(C)C#N`, the Potency is reported as “inactive”.
With `CCCCCCCCCCCCCl` the Potency was “inactive”.
With `CN(C)c1nc(=O)n(C2CCCCC2)c(=O)n1C` the Potency was “inactive”.
With `CC(C)COC(=O)c1ccccc1C(=O)OCC(C)C` the Potency was “inactive”.
For `C[C@]12CCC(=O)C=C1CC[C@@H]1[C@@H]2CC[C@@]2(C)[C@H]1CC[C@]2(C)O`, the Potency was “inactive”.
For `Cc1ccc(N=CN(C)C=Nc2ccc(C)cc2C)c(C)c1`, the Potency was “inactive”.
In the case of `c1ccc(C2CO2)cc1` (stereo not given), the Potency is reported as “inactive”.
For `[CH3][Sn]([Cl])([Cl])[Cl]`, the Potency was “inactive”.
With `CS(=O)(=O)NC(=O)c1cc(Oc2ccc(C(F)(F)F)cc2Cl)ccc1[N+](=O)[O-]` the Potency was “inactive”.
With `CN(C)P(=O)(N(C)C)N(C)C` the Potency was “inactive”.
In the case of `O=NN1CCOCC1`, the Potency is reported as “inactive”.
With `CCCCOCC1CO1` (stereo not given) the Potency was “inactive”.
For `O=C(O)CF`, the Potency was “inactive”.
With `Cc1ccc([N+](=O)[O-])cc1` the Potency was “inactive”.
In the case of `CCCCCCCC[N+](C)(CCCCCCCC)CCCCCCCC`, the Potency is reported as “inactive”.
With `CC1CC(=O)O1` (stereo not given) the Potency was “inactive”.
In the case of `CCCCCCCCCc1ccc(O)cc1`, the Potency is reported as “inactive”.
For `CCCCSP(=O)(SCCCC)SCCCC`, the Potency was “inactive”.
For `N#Cc1c(Cl)c(Cl)c(Cl)c(C#N)c1Cl`, the Potency was “inactive”.
With `CCN(CC)C(=O)C(C)Oc1cccc2ccccc12` (stereo not given) the Potency was “inactive”.
With `Clc1cccc(C(Cl)(Cl)Cl)n1` the Potency was “inactive”.
In the case of `COP(=S)(OC)Oc1ccc(Sc2ccc(OP(=S)(OC)OC)cc2)cc1`, the Potency is reported as “inactive”.
For `ClCc1ccccn1`, the Potency was “inactive”.
In the case of `COC(=O)Nc1nc2ccccc2[nH]1`, the Potency is reported as “inactive”.
In the case of `N#CC(c1ccccc1)c1ccccc1`, the Potency is reported as “inactive”.
For `C=C(C)C#N`, the Potency was “inactive”.
For `O=C(O)c1nn(Cc2ccc(Cl)cc2Cl)c2ccccc12`, the Potency was “inactive”.
With `ClCC(Cl)CCl` the Potency was “inactive”.
For `CC(C)(O)C(=O)Nc1ccc([N+](=O)[O-])c(C(F)(F)F)c1`, the Potency was “inactive”.
For `CN(C)c1ccccc1`, the Potency was “inactive”.
With `N#Cc1cccnc1` the Potency was “inactive”.
In the case of `CC(C)(c1ccccc1)c1ccc(O)c(C(C)(C)c2ccccc2)c1`, the Potency is reported as “inactive”.
